# Measured values as given in PubChem BioAssay AID435030 (The Scripps Research Institute Molecular Screening Center, 2010).
# Screen size: about 330,000 compounds; about 940 (0.28%) were called active. Rule as the data show it: active = inhibition above about 12%; inactive = the rest. The sample as a whole holds a higher share of actives than the screen did.
# Assay: reduced growth of AddAB-expressing E. coli cells – absorbance, AddAB inhibitor project, primary screen (AID 435030);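 also: 0% = vehicle wells of infected cells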
# Conditions: E. coli expressing H. pylori AddAB, at 11.9 µM, hits give high values
row,Compound,inhibition
1,O=C(CSc1ccc(-c2ccco2)nn1)Nc1cccc(F)c1,1.52% (inactive)
2,Cc1cn(C2OC[C@@H](O)[C@@H]2CO)c(=O)[nH]c1=O (some centres undefined),0.5% (inactive)
3,O=C(N/N=C\c1ccc(-c2ccc(Cl)c(Cl)c2)o1)C(=O)N1CCCC1,-0.96% (inactive)
4,O=C(CSc1ccc(-c2ccc(-n3cccn3)cc2)nn1)Nc1ccc([N+](=O)[O-])cc1,2.04% (inactive)
5,O=C1CCC(=O)N(O)CCCCCNC(=O)CCC(=O)N(O)CCCCCNC(=O)CCC(=O)N(O)CCCCCN1,35.8% (active)
6,O=C(COC(=O)Cn1[nH]c(=O)c2ccccc2c1=O)Nc1c(Cl)cccc1C(F)(F)F,-0.85% (inactive)
7,CCOC(=O)c1ccc(NC(=O)Cc2cccs2)cc1,3.49% (inactive)
8,CS(=O)(=O)N(CC(=O)Nc1ccc(Cl)c(Cl)c1)C1CCCCC1,-0.7% (inactive)
9,NC(=O)C1CCN(C(=O)c2ccc3c(=O)n(Cc4cccc(Br)c4)c(=S)[nH]c3c2)CC1,1.96% (inactive)
10,COc1cccc(OC)c1CN(C)C(=O)c1cnccc1C(F)(F)F,3.15% (inactive)
11,Cc1cc(C)cc(C(=O)NC2C(=O)N3C(C(=O)O)=C(CSc4nnc(C)s4)CSC23)c1 (centres undefined),-1.61% (inactive)
12,COc1ccc(C(=O)NCC(=O)N/N=C/c2ccc([N+](=O)[O-])o2)cc1OC,9.43% (inactive)
13,Cc1nnc(SCCCCSc2nnc(C)c(=O)[nH]2)[nH]c1=O,-1.42% (inactive)
14,Nc1nonc1-n1nnc(C(=O)N/N=C/c2c[nH]c3ccccc23)c1-c1ccccc1,0.34% (inactive)
15,O=C(Nc1ccc2c(c1)CCC2)c1ccc(Br)s1,0.08% (inactive)
16,Brc1ccc(CN2CC[C@H]3C=CCc4cccc(c43)C2)cc1,4.02% (inactive)
17,Cn1ccc(=Nc2ccc(NC(=O)c3ccc(N=c4ccn(C)c5ccc([N+](=O)[O-])cc45)cc3)cc2)cc1,95.1% (active)
18,COc1ccc(C(=O)c2oc3ccc(Br)cc3c2NC(C)=O)cc1,100% (active)
19,Cc1cc(C)c2c(c1)cc(C)c1nnc(SCC(=O)Nc3cc(C)on3)n12,1.96% (inactive)
20,C/[N+]([O-])=C\c1ccc([N+](=O)[O-])o1,79% (active)
21,CCc1noc(C)c1C(=O)NNC(=O)c1ccc(F)cc1,-0.34% (inactive)
22,O=C(Cc1ccccc1)NNC1CC(=O)N(c2ccc(Br)cc2)C1=O (centres undefined),0.17% (inactive)
23,CCN1CCC2(CCN(Cc3cn[nH]c3-c3ccc(OC)c(F)c3)C2)C1 (centres undefined),0.65% (inactive)

row,Compound,inhibition
1,COC(=O)c1cc(S(=O)(=O)Nc2ccc(C)c(F)c2)c[nH]1,2.73% (inactive)
2,COC(=O)C1=C(Nc2ccc(C)cc2)C=C(C)C(C(=O)OC)C1c1ccc(F)cc1 (centres undefined),1.3% (inactive)
3,COc1ccc(OC)c(NC(=O)C2CCCN2S(=O)(=O)c2cccc3nsnc23)c1 (centres undefined),2.19% (inactive)
4,CSCc1ccc(C(=O)Nc2cc(C)cc(C)c2)cc1,0.9% (inactive)
5,O=[N+]([O-])c1ccc(N=Cc2c(O)ccc3ccccc23)cc1,39.5% (active)
6,CC1C(=O)N2CCCc3cc(S(=O)(=O)NCc4ccc(F)cc4)cc1c32 (centres undefined),-1.44% (inactive)
7,Oc1ccc(Br)cc1/C=N/Nc1ccccn1,4.69% (inactive)
8,CCn1cc(CN2CCN(CC(C)(C)C)C(CCO)C2)c2ccccc21 (centres undefined),-1.04% (inactive)
9,O=C(OCC1O[C@@H](OC(=O)c2cc(O)c(O)c(O)c2)[C@@H](OC(=O)c2cc(O)c(O)c(O)c2)[C@@H](OC(=O)c2cc(O)c(O)c(O)c2)[C@@H]1OC(=O)c1cc(O)c(O)c(O)c1)c1cc(O)c(O)c(O)c1 (some centres undefined),27.8% (active)
10,O=C(OCC(=O)c1cccs1)c1ccc([N+](=O)[O-])o1,16.4% (active)
11,Cc1ccc(C(=O)/C=C/Nc2ccc(S(=O)(=O)Nc3onc(C)c3C)cc2)cc1,12.7% (active)
12,COC(=O)N/N=C/c1c[n+]([O-])c2ccccc2[n+]1[O-],89.8% (active)
13,CC1(C)CC(=O)c2cnc3nc4ccccc4n3c2C1,-0.86% (inactive)
14,CN(C)[C@@H]1C(=O)C(C(N)=O)=C(O)[C@@]2(O)C(=O)C3=C(O)c4c(O)ccc(Cl)c4[C@@H](O)[C@H]3C[C@@H]12,100% (active)
15,O=C1CCCC(O)=C1N=Nc1ccc2ncsc2c1,1.13% (inactive)
16,CCOCCCn1c(NN)nc2ccccc2c1=O,1.87% (inactive)
17,CCOC(=O)c1ccccc1N1C(=O)C2Sc3[nH]c(=O)sc3C(/C=C/c3ccccc3)C2C1=O (centres undefined),2.63% (inactive)
18,CCC(C)[C@H]1COCCS(=O)(=O)N1Cc1ccc(C)cc1 (some centres undefined),2.11% (inactive)
19,C=C1c2cccc(OC)c2O[C@H](C(=O)OCC)[C@@H]1CCCCCC,-0.56% (inactive)
20,Cc1cc(OC(C)C(=O)Nc2ccc(S(=O)(=O)Nc3onc(C)c3C)cc2)cc(C)c1Cl (centres undefined),-1.11% (inactive)
21,COc1ccc(CC(=O)Nc2c(C(N)=O)oc3ccccc23)cc1,2.54% (inactive)
22,COc1ccc(C(=O)c2c(C)c(CCC#N)n3ccccc23)c(OC)c1,4.64% (inactive)
23,Cc1ccc(O)c(NC(=O)c2cc(-c3ccco3)on2)c1,2.66% (inactive)

row,Compound,inhibition
1,Cn1nnc2cc(C(=O)NCCC3=CCCCC3)ccc21,0% (inactive)
2,CC(=O)N(O)CCCCCNC(=O)CCC(=O)N(O)CCCCCNC(=O)CCC(=O)N(O)CCCCCNC(=O)CCC(=O)O,22% (active)
3,O=C(Nc1cccc(S(=O)(=O)N2CCOCC2)c1)C12CC3CC(CC(C3)C1)C2,0.82% (inactive)
4,CCOc1ccc(OCC)c(NC(=O)C(NS(=O)(=O)c2ccc3c(c2)oc(=O)n3C)C(C)C)c1 (centres undefined),0.33% (inactive)
5,CC1CCCC(C)N1C(=O)CN1CCN(c2nc(-c3ccc(F)cc3)cs2)CC1 (centres undefined),1.81% (inactive)
6,O=C(NCc1ccco1)c1ccc([N+](=O)[O-])cc1Cl,0% (inactive)
7,O=C(CSc1ccc(-c2ccccc2)nn1)NCC1CCCO1 (centres undefined),-1.35% (inactive)
8,CC[C@H]1OC(=O)[C@H](C)[C@@H](O[C@H]2C[C@@](C)(OC)[C@@H](O)[C@H](C)O2)[C@H](C)[C@@H](O[C@@H]2O[C@H](C)C[C@H](N(C)C)[C@H]2O)[C@](C)(O)C[C@@H](C)[C@@H]2N[C@@H](COCCOC)O[C@H]([C@H]2C)[C@]1(C)O,41% (active)
9,CN1C(=O)c2ccc(C(=O)Nc3ccc(Br)cn3)cc2C1=O,-3.02% (inactive)
10,CCOc1ccc(N(CC(=O)Nc2ccccc2F)S(=O)(=O)c2c(C)[nH]c(=O)[nH]c2=O)cc1,3.71% (inactive)
11,Cc1nn(CC#N)c(=O)n1N(C)c1ncc(C(F)(F)F)cc1Cl,-0.77% (inactive)
12,C=CC1=C(C(=O)O)N2C(=O)[C@@H](NC(=O)/C(=N/OCC(=O)O)c3csc(N)n3)[C@H]2SC1,97.5% (active)
13,CC(NC(=O)COC(=O)C1CCN(S(=O)(=O)c2ccccc2C(F)(F)F)CC1)c1ccccc1 (centres undefined),0.81% (inactive)
14,Cc1nnc(SCC2=C(C(=O)O)N3C(=O)C(NC(=O)Cn4nc(C)c(Cl)c4C)C3SC2)s1 (centres undefined),-3.23% (inactive)
15,CC1(C)c2[nH]c3ccccc3c2C[C@H]2C(=O)N(N)CC(=O)N21,-0.5% (inactive)
16,C[C@H]1[C@H]2c3nc4ccccc4n3C[C@H]1ON2C1CCCCC1,3.89% (inactive)
17,Cc1ccc(Cn2c(=N)c(S(=O)(=O)c3ccc(C)cc3)cc3c(=O)n4ccccc4nc32)cc1,1.33% (inactive)
18,CC(=O)/C(=N\Nc1ccc(Cl)cc1Cl)Sc1cccc2cccnc12,-1.2% (inactive)
19,O=C(CCNS(=O)(=O)c1ccccc1)NCCSc1ccc(Br)cc1,-1.46% (inactive)
20,CCOC(=O)N1CCC(Nc2c(NCCCN3CCN(c4ccc(OC)cc4)CC3)c(=O)c2=O)CC1,2.85% (inactive)
21,CCOc1ccc(C(C)=O)cc1COC(=O)CN1C(=O)NC2(CCCC2)C1=O,0.34% (inactive)
22,O=C(CCc1ccc(S(=O)(=O)N2CCOCC2)cc1)OCC(=O)c1ccc(Br)cc1,3.02% (inactive)
23,COC(=O)C1=C(C)N(C)C(=O)NC1c1ccc([N+](=O)[O-])o1 (centres undefined),3.34% (inactive)

row,Compound,inhibition
1,Cc1ccc(S(=O)(=O)N2CCN(C(=O)Cn3c(=O)cnc4ccccc43)CC2)c(C)c1,0.34% (inactive)
2,CCn1c(/C=C/Nc2ccccc2)[n+](CC)c2ccc(C(=O)OCC(F)(F)F)cc21,-1.7% (inactive)
3,CCCCCCn1cc(C(=O)O)c(=O)c2cc(F)c(N3CCCCC3)cc21,-1.14% (inactive)
4,O=C(NCC#CCSc1nnc(-c2cccc3ccccc23)o1)c1cccs1,12.4% (active)
5,O=C(O)C(c1ccccc1)N1C(=O)/C(=C\c2ccc(-c3cccc(Cl)c3)o2)SC1=S (centres undefined),1.17% (inactive)
6,O=C(Nc1cccnc1Cl)c1cc(-c2ccccc2O)on1,3.57% (inactive)
7,Cc1nnc(NC(=O)Cn2c(=O)sc3ccccc32)s1,3.04% (inactive)
8,COc1cc(C)c(C(C)C)cc1S(=O)(=O)n1ccnc1,2.64% (inactive)
9,CC(C)(C)OC(=O)C1=C(CO)CS[C@@H]2[C@H](NC(=O)Cc3ccccc3)C(=O)N12,0.4% (inactive)
10,CCCC(=O)OCC(=O)Nc1cc(Cl)ccc1[N+](=O)[O-],0.77% (inactive)
11,CCOc1cc(S(=O)(=O)NCc2ccc3c(c2)OCO3)ccc1F,1.89% (inactive)
12,Cc1ccc(C23CC4CC(CC(C(=O)NCC(=O)O)(C4)C2)C3)cc1,1.92% (inactive)
13,COc1cc(NS(=O)(=O)c2ccc(NC(=O)c3ccc([N+](=O)[O-])cc3)cc2)ncn1,0.95% (inactive)
14,COc1c(N2CCN(C(=S)Nc3ccccc3F)C(C)C2)c(F)cc2c(=O)c(C(=O)O)cn(C3CC3)c12 (centres undefined),99.7% (active)
15,O=C1/C(=C/c2cccs2)SC(=S)N1C1CCS(=O)(=O)C1 (centres undefined),-0.44% (inactive)
16,COc1ccccc1NC(=S)N1CCC(NC(=O)C23CC4CC(CC(C4)C2)C3)CC1,4.75% (inactive)
17,CCOC(=O)c1ccc(NC(=O)Cn2cnc3cc(C)c(C)cc32)cc1,21% (active)
18,O=C(c1[nH]ncc1-c1ccc(Cl)cc1)C1CO1 (centres undefined),12.5% (active)
19,COc1ccc(CNC(=O)CN(c2ccc(OC)c(Cl)c2)S(=O)(=O)c2ccc(C)cc2)cc1,0.77% (inactive)
20,C=CCNC(=O)c1csc(-c2ccccc2)n1,0.48% (inactive)
